The compounds below were run on FLX1 + dox-induced PRKAR1A G325D (assay: difference in log2 fold change of viability vs plate median (dox-induced PRKAR1A G325D minus uninduced); higher = compound less effective when PKA is inhibited). Details: concentration: not stated (2 or 5 uM); 5 days.
Experimental: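 For each plate a log2 fold change vs the plate median was derived, and the values without dox were subtracted from those with dox, averaged over three biological replicates.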

SMILES	difference in log2 fold change of viability
COc1cc2c(Nc3ccc(NC(=O)c4ccccc4)cc3)ncnc2cc1OCCCN1CCOCC1	0.301
COc1ccccc1-c1cc(Nc2cccc(CS(N)(=O)=O)c2)ncn1	0.055
O=C1NC(=O)/C(=C/c2ccc3c(c2)OC(F)(F)O3)S1	-0.0198
O=C(NOCC(O)CO)c1cc(Br)c(F)c(F)c1Nc1ccc(I)cc1F (stereo not given)	-1.06
O=c1cc(N2CCOCC2)oc2c(-c3ccccc3)cccc12	0.224
Cc1ccc(NC(=O)c2cccc(N(C)C)c2)cc1NC(=O)c1ccc(O)cc1	0.402
CN1CCN(C2CCN(C(=O)Nc3cc(Oc4ccc(NC(=O)C5(C(=O)Nc6ccc(F)cc6)CC5)c(F)c4)ccn3)CC2)CC1 [Golvatinib (E7050)]	0.0894
C#Cc1cccc(Nc2ncnc3cc(OCCOC)c(OCCO)cc23)c1	-0.763
Oc1c2ccccc2c2c3c(cccc13)N=N2	0.149
CC(C)(O)CC(=O)NCCn1ccc2ncnc(Nc3ccc(Oc4cccc(C(F)(F)F)c4)c(Cl)c3)c21	-0.173
Cc1nc(Nc2cnn(C3CCNCC3)c2)nc2c1N(C)C(=O)c1cc3ccccc3cc1N2C	-0.568
COc1cc(Nc2ncc(F)c(Nc3ccc4c(n3)N(COP(=O)(O)O)C(=O)C(C)(C)O4)n2)cc(OC)c1OC [Fostamatinib (R788)]	-0.76
C=CC(=O)Nc1ccc2ncnc(Nc3cccc(Br)c3)c2c1	-0.936
Cc1c(CN2CCN(C(=O)[C@H](C)O)CC2)sc2c(N3CCOCC3)nc(-c3cnc(N)nc3)nc12 [Apitolisib (GDC-0980, RG7422)]	0.628
Cc1ccc(Nc2nccc(N(C)c3ccc4c(C)n(C)nc4c3)n2)cc1S(N)(=O)=O	-0.0987
O=C1NC(=O)C(c2cnc3ccccn23)=C1c1cn2c3c(cc(F)cc13)CN(C(=O)N1CCCCC1)CC2	0.116
CSc1cccc(Nc2ncc3cc(-c4c(Cl)cccc4Cl)c(=O)n(C)c3n2)c1	-0.0582
O=C1NC(=O)/C(=C/c2ccc(-c3ccc(F)cc3O)o2)S1	-0.649
CCn1c2ccccc2c2cc(Nc3ccnc(NCCCN4CCOCC4)n3)ccc21	0.808
FC(F)c1nc2ccccc2n1-c1nc(N2CCOCC2)nc(N2CCOCC2)n1	0.435

SMILES	difference in log2 fold change of viability
NC(=O)Nc1sc(-c2ccc(F)cc2)cc1C(N)=O	-0.89
O=C(O)c1ccc(-c2c[nH]c3ncc(-c4ccccc4)cc23)cc1C1CCCC1	0.0725
COc1cc2ncnc(Nc3ccc(F)c(Cl)c3)c2cc1NC(=O)/C=C/CN1CCCCC1	-0.0217
COc1ccc(S(=O)(=O)N(CCO)c2ccccc2CN(C)C/C=C/c2ccc(Cl)cc2)cc1 [KN-93 Phosphate]	0.66
CCS(=O)(=O)c1cccc(-c2cc(C(=O)NC3CCN(C)CC3)c(C)c3[nH]c4ncc(C)cc4c23)c1	-0.102
O=C(NC[C@H](O)CO)c1ccncc1Nc1ccc(I)cc1F	-1.7
C=CC(=O)Nc1cc(Nc2nccc(-c3cn(C)c4ccccc34)n2)c(OC)cc1N(C)CCN(C)C [Osimertinib (AZD9291)]	-0.173
Cc1ccccc1CN1C2=NCCN2C(=O)C2=C1CCN(Cc1ccccc1)C2 [TIC10 Analogue]	-0.0375
COc1ccc2c(Oc3ccc(NC(=O)c4c(C)n(CC(C)(C)O)n(-c5ccccc5)c4=O)nc3)ccnc2c1	0.00712
COc1ccc(COc2cc3oc(=O)c4cc(C(C)O)ccc4c3cc2OC)cc1 (stereo not given) [Palomid 529 (P529)]	-0.0394
C[C@@H]1CN(CC(=O)Nc2ccc3c(c2)Cc2cccc(-c4cc(=O)cc(N5CCOCC5)o4)c2S3)C[C@H](C)O1	-0.0572
Nc1nccc(Oc2ccc(NC(=O)c3c[nH]cc(-c4ccc(F)cc4)c3=O)cc2F)c1Cl	-0.00105
CC(C)CC(=O)Nc1n[nH]c2c1CN(C(=O)C1CCN(C)CC1)C2(C)C	0.243
Cc1cc(C)c(/C=C2\C(=O)Nc3ccccc32)[nH]1 [Semaxanib (SU5416)]	0.256
CC(C)(C)c1cc(NC(=O)Nc2ccc(-c3cn4c(n3)sc3cc(OCCN5CCOCC5)ccc34)cc2)no1 [Quizartinib (AC220)]	0.254
CN1CCN(S(=O)(=O)c2ccc(-c3cnc(N)c(C(=O)Nc4cccnc4)n3)cc2)CC1	-0.529
CNCc1ccc(-c2cc(-c3nc(-c4ccc(S(=O)(=O)C(C)C)cc4)cnc3N)on2)cc1	-0.00074
NC(=O)c1ncn([C@@H]2O[C@H](CO)[C@@H](O)[C@H]2O)c1N [AICAR (Acadesine)]	-0.0733
CN(C[C@@H]1COCCO1)S(=O)(=O)Nc1ccc2ccc3ncc(-c4cnn(C)c4)cc3c(=O)c2c1	-0.247
Cc1ncc(-c2ccnc(Nc3ccc(S(C)(=O)=O)cc3)n2)n1C(C)C	0.632

From the supplement of paper PMC9925115
